Out of some 390,000 compounds screened, about 4,000 (1%) were called active. Entries that show only a call come without a potency. About 7% were inconclusive and are not listed. Calls follow the shape of the dose curve; as a rule, active = well fitted inhibition curve with a large enough effect; inconclusive = small, poorly fitted or top-dose-only effect, or another doubt; inactive = no such curve, though single readings can be large or run the other way. Only a selection was taken, and actives are over-represented in it overall.
Each compound was assayed against DNA polymerase iota (Homo sapiens) (UniProt Q9UNA4) (assay: qHTS for Inhibitors of Polymerase Iota). Details: Pol iota fluorescent replication assay, 10 min; series mostly up to 115 µM.
Source text: DNA polymerases, such as Pol iota, are specifically involved in DNA repair. Pol iota specifically plays an important role in translesion synthesis, where the normal high-fidelity DNA polymerases cannot proceed and DNA synthesis stalls. […] Thus, while pol eta's (and most likely iota's) normal function is to protect humans against the deleterious consequences of DNA damage, under certain conditions they can have deleterious effects on human health. As a consequence, we propose to utilize a high throughput replication assay to identify small molecule inhibitors of pol iota.
In a collaboration between the National Institute of Child Health & Human Development (NICHD) and NIH Chemical Genomics Center, a high-throughput, fluorescent screen was developed to screen the NIH Molecular Libraries Small Molecule Repository (MLSMR). This screen is used to identify inhibitors of pol iota.
NIH Chemical Genomics Center [NCGC]
NIH Molecular Libraries Probe Centers Network [MLPCN]
Assay Submitter (PI): Roger Woodgate, NICHD)
Three microliters of reagents (buffer in column 3 and 4 as negative control and 10 nM Pol iota in columns 1, 2, and 5-48) will be dispensed into 1,536-well black solid-bottomed plate. Compounds (23 nL) will be transferred via Kalypsys pin tool equipped with 1536-pin array. The plates will then be incubated for 15 min at room temperature, and 1 µL substrate (50 nM final concentration) will be added to start the reaction and kinetically read twice at 0 min and 10 min on the Viewlux reader.
Potency is read from the fitted curve at half-maximal effect.

DNA polymerase iota (Homo sapiens), sequence (Q9UNA4 whole entry, looked up): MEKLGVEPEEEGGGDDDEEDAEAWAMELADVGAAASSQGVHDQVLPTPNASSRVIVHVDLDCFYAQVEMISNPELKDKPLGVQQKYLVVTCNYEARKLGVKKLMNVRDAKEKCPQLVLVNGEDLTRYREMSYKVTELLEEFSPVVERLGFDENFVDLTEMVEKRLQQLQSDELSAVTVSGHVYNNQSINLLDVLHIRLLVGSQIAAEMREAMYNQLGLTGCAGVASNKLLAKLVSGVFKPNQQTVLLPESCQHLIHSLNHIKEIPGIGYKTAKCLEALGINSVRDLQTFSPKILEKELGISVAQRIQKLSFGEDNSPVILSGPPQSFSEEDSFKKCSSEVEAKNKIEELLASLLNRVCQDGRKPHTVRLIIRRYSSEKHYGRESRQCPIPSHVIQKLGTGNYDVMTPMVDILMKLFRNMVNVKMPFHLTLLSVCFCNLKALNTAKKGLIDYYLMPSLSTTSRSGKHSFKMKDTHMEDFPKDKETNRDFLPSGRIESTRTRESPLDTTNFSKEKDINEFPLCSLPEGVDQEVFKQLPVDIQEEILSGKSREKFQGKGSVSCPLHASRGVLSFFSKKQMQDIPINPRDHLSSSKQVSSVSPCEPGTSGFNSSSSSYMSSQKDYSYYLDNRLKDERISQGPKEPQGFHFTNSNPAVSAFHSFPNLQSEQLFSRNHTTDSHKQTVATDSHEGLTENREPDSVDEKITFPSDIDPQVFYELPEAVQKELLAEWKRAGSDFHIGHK

How did the Potency turn out when `Cc1ccc(C)c(N2CCN(Cc3nnc(-c4ccccc4)o3)CC2)c1` was run?
The Potency was “inactive”.

`CSc1nc(-c2ccccc2Cl)nc2c1Cc1c(CO)cnc(C)c1O2` was tested. Which Potency did it give?
Its Potency is “inactive”.

How did the Potency turn out when `O=C(NCCc1csc(-c2ccc(C(F)(F)F)cc2)n1)C(=O)Nc1ccc(F)c(Cl)c1` was run?
Its Potency is “inactive”.

With `CN(C)c1ccc(/C=c2\[nH]c(=O)/c(=C/c3ccc(N(C)C)cc3)[nH]c2=O)cc1` as the compound, how does the Potency read?
Its Potency is “inactive”.

How did the Potency turn out when `Cc1ccc(C(=O)N/C(=C\c2ccco2)C(=O)N2CCSCC2)cc1C` was run?
Its Potency is “inactive”.

With `OC[C@H]1O[C@@H](n2cnc3c(NC4CCCC4)ncnc32)[C@H](O)[C@H]1O` as the compound, how does the Potency read?
The Potency was “inactive”.

Which Potency does the source give for `O=C(Nc1ccc2oc(-c3ccc(O)c(Br)c3)nc2c1)c1cc2ccccc2o1` here?
The Potency was “inactive”.

Which Potency does the source give for `Cc1cccc(OCC(=O)NCCNC(=O)c2cccnc2)c1` here?
Its Potency is “inactive”.

How did the Potency turn out when `CSC1=N/C(=C\C=C\c2cccs2)C(=O)S1` was run?
The Potency was 15.8 µM (active).

With `O=C(COc1ccccc1)Nc1ccc(C(=O)N2CCCC2)cc1` as the compound, how does the Potency read?
Its Potency is 89.1 µM (active).

How did the Potency turn out when `CC1CCCN(S(=O)(=O)c2ccc3[nH]c(=O)cc(C(=O)NCCc4ccc(Cl)cc4)c3c2)C1` (stereo not drawn) was run?
Its Potency is “inactive”.

Which Potency does the source give for `CCN(C(=O)Cn1c(=O)nc(-c2ccccc2)c2cc(Cl)ccc21)c1cccc(C)c1` here?
Its Potency is “inactive”.

How did the Potency turn out when `CCN1CCN(C(c2ccc(C)cc2)c2c(O)cc(C)n(Cc3ccco3)c2=O)CC1` (stereo not drawn) was run?
The Potency was “inactive”.

For `CCN(CC)S(=O)(=O)c1ccc2c(c1)N(CC(=O)NCc1ccccc1)C(=O)CS2`, which Potency is on record?
The Potency was “inactive”.

For `O=C(CCc1nc(CN2CCN(S(=O)(=O)c3ccc(Br)cc3)CC2)no1)N1CCCCC1`, which Potency is on record?
The Potency was “inactive”.

Which Potency does the source give for `CCc1nnc(SCc2c(F)cccc2Cl)c2cc3sccc3n12` here?
Its Potency is “inactive”.

For `CC(=O)Nc1ccc(NC(=O)C2CCCN2S(=O)(=O)c2cccc(C(F)(F)F)c2)cc1` (stereo not drawn), which Potency is on record?
The Potency was “inactive”.

With `Cc1csc(SCC(=O)Nc2sccc2C#N)n1` as the compound, how does the Potency read?
The Potency was 22.4 µM (active).

`O=C(N/N=C/c1cccc(OC(=O)c2ccc([N+](=O)[O-])cc2)c1)c1cccnc1` was tested. Which Potency did it give?
Its Potency is “inactive”.

How did the Potency turn out when `O=C1C(Cl)=C(Oc2ccccc2)C(=O)c2ccccc21` was run?
Its Potency is 1.78 µM (active).

Which Potency does the source give for `CCOc1ccc(C(=O)/C=C/c2cn(CC(O)CN3CCCCCC3)c3ccccc23)cc1` (stereo not drawn) here?
The Potency was “inactive”.

With `CC1(C)CC(=O)c2cc(C(=O)NCc3ccccc3)c(=O)[nH]c2C1` as the compound, how does the Potency read?
The Potency was “inactive”.

`Cc1ccc(CCNC(=O)c2ccc3c(c2)N(Cc2cc(C)ccc2C)C(=O)c2ccccc2S3=O)cc1` (stereo not drawn) was tested. Which Potency did it give?
The Potency was “inactive”.

With `CC(C)Nc1nnc(SCC(=O)c2c[nH]c3ccccc23)s1` as the compound, how does the Potency read?
Its Potency is “inactive”.

How did the Potency turn out when `COc1ccc(NC(=O)CSc2nc(NS(=O)(=O)c3ccc(C)cc3)cc(=O)[nH]2)cc1` was run?
The Potency was “inactive”.

How did the Potency turn out when `COc1ccc(CNC(=O)COC(=O)c2ccc(C)c(S(=O)(=O)N3CCOCC3)c2)cc1OC` was run?
Its Potency is “inactive”.

How did the Potency turn out when `CCc1cccc(NC(=O)CN(C)S(=O)(=O)c2ccc3[nH]c4c(c3c2)CCCC4)c1` was run?
The Potency was “inactive”.

Which Potency does the source give for `CCOC(=O)CSC1=Nc2ccccc2C2=NC(CCC(=O)NCc3ccc(F)cc3)C(=O)N12` (stereo not drawn) here?
Its Potency is “inactive”.

With `CC(=O)Nc1ccc(S(=O)(=O)Nc2ccc(-c3ccc4nnc(C)n4n3)cc2)cc1` as the compound, how does the Potency read?
The Potency was “inactive”.

For `O=C(Nc1ccccc1)N(Cc1cccnc1)Cc1ccco1`, which Potency is on record?
Its Potency is “inactive”.

`CCOc1ccccc1NC(=O)CCc1nnc2ccc(NCc3ccco3)nn12` was tested. Which Potency did it give?
The Potency was 50.1 µM (active).

With `CN(C)c1cccc2ccccc12` as the compound, how does the Potency read?
The Potency was “inactive”.

How did the Potency turn out when `CCOc1cccc2c1N[C@@H](c1ccc(C(=O)O)cc1)[C@H]1CC=C[C@@H]21` was run?
The Potency was 5.62 µM (active).

`O=C(NCC(=O)N1CCN(c2ccccc2O)CC1)c1ccc2ccccc2c1` was tested. Which Potency did it give?
The Potency was 89.1 µM (active).

Which Potency does the source give for `Cc1ccc(C(=O)OCC(=O)NCc2cc(C)c(O)c(C)c2)cc1S(=O)(=O)N1CCCCC1` here?
Its Potency is 79.4 µM (active).

For `Cc1cccc(-n2ccnc2SCC(=O)Nc2cccc3ccccc23)c1C`, which Potency is on record?
Its Potency is “inactive”.

For `CC1CCCN(c2nc3c(S(=O)(=O)c4ccc(C(C)C)cc4)nnn3c3ccsc23)C1` (stereo not drawn), which Potency is on record?
The Potency was “inactive”.

For `S=c1[nH]c(=S)c2n[nH]nc2[nH]1`, which Potency is on record?
The Potency was “inactive”.

With `Fc1ccc(CN2CCc3nc(Nc4ccccc4)ncc3C2)cc1F` as the compound, how does the Potency read?
The Potency was “inactive”.

For `CCOc1ccc(CNC(=O)C2CCN(c3nnc(-n4cccc4CNc4ccc(C)cc4)s3)CC2)cc1OC`, which Potency is on record?
The Potency was “inactive”.

Which Potency does the source give for `COC(=O)c1cc(NC(=O)c2cnc(SC)nc2-c2ccccc2)cc(C(=O)OC)c1` here?
Its Potency is “inactive”.

How did the Potency turn out when `COc1cccc(NC(=O)N2CCN(C(=O)c3nsc4ccccc34)CC2)c1` was run?
Its Potency is “inactive”.

For `CC1CCN(C(=O)c2ccc3c(=O)n4c(nc3c2)CCCCC4)CC1`, which Potency is on record?
The Potency was “inactive”.

With `CCCNC(=O)C(CC)n1nc(CC)n2c(cc3oc(C)cc32)c1=O` (stereo not drawn) as the compound, how does the Potency read?
The Potency was “inactive”.

`N#Cc1c(N2CCCCC2)nc(N)c2c(N)nc(SCC(=O)O)cc12` was tested. Which Potency did it give?
The Potency was 7.08 µM (active).

With `COc1ccc(-n2nc(C(=O)NCCc3ccc(Cl)cc3)c3c4ccccc4n(C)c3c2=O)cc1Cl` as the compound, how does the Potency read?
The Potency was “inactive”.

`Cn1c(CC(=O)NNC(=O)c2ccccc2F)nc2ccccc21` was tested. Which Potency did it give?
Its Potency is 70.8 µM (active).

For `COc1cccc(NC(=O)CN2C(=O)c3ccccc3Sc3ncccc32)c1`, which Potency is on record?
Its Potency is “inactive”.

Which Potency does the source give for `Cc1ccc(C(=O)NNc2ncnc3ccccc23)cc1` here?
The Potency was “inactive”.

With `Cc1cccc(CN2Cc3cccc4c3[C@H](C=CC4)CC2=S)c1` as the compound, how does the Potency read?
Its Potency is “inactive”.

For `Cc1ccc(C)c(Nc2nnc(-c3ccc(C)c(S(=O)(=O)N4CCCCC4)c3)c3ccccc23)c1`, which Potency is on record?
The Potency was 89.1 µM (active).

For `Cc1ccc(N2C(=O)S/C(=C/c3cn(C)c4ccccc34)C2=O)cc1`, which Potency is on record?
Its Potency is “inactive”.

With `COC(=O)c1ccc(COc2ccc(/C=C/C(=O)c3ccc(OC)c(CSCC(=O)O)c3)cc2OC)cc1` as the compound, how does the Potency read?
Its Potency is 20 µM (active).

How did the Potency turn out when `COc1cc(OC)c(OC)cc1/C=C1\C=Cc2ccccc21` was run?
The Potency was “inactive”.

`C=Cc1ccc(Cn2c(C(=O)OC)cc3sc(C)cc32)cc1` was tested. Which Potency did it give?
Its Potency is “inactive”.

For `NC(=O)C[n+]1cccc(C(N)=O)c1`, which Potency is on record?
The Potency was “inactive”.

Which Potency does the source give for `C/C(=N\Nc1ccccc1)c1cccs1` here?
Its Potency is “inactive”.

How did the Potency turn out when `O=C(COC(=O)CCc1ccc(S(=O)(=O)N2CCOCC2)cc1)Nc1cccc(Cl)c1` was run?
Its Potency is “inactive”.

`O=C(O)C1=C/C(=C/C=[N+]2c3cc(O)c(O[C@H]4OC(CO)[C@@H](O)[C@@H](O)[C@@H]4O)cc3C[C@@H]2C(=O)[O-])C[C@H](C(=O)O)N1` (stereo partly drawn) was tested. Which Potency did it give?
The Potency was “inactive”.

How did the Potency turn out when `O=C(/C=C/c1ccco1)NC(=S)Nc1ccccc1Br` was run?
Its Potency is 25.1 µM (active).

`Cc1ccc(-n2ncc3c(=O)n(-c4ccc(C)c(C)c4)c(-c4ccco4)nc32)cc1` was tested. Which Potency did it give?
The Potency was “inactive”.

With `O=C(CN1C(=O)c2cccc3cccc(c23)C1=O)N1CCCCC1` as the compound, how does the Potency read?
The Potency was “inactive”.

For `CCOC(=O)c1sc2nc(CSCC(=O)OCc3ccc(C(=O)OC)o3)[nH]c(=O)c2c1C`, which Potency is on record?
The Potency was “inactive”.

From PubChem BioAssay AID588590 (National Center for Advancing Translational Sciences (NCATS), 2011)
